# About 17,000 (5.5%) of roughly 310,000 compounds were called active. About 11% were inconclusive and are not listed. For the sample, actives were picked, then their nearest neighbours and some compounds at random. Unmarked numbers belong to inactive results. Calls come from the whole dose curve; as a rule, active = well fitted inhibition curve with a large enough effect; inconclusive = small, poorly fitted or top-dose-only effect, or effect the other way; inactive = no such curve, though single readings can be large or run the other way.
# Molecular target: Nuclear receptor ROR-gamma (Mus musculus) (UniProt P51450)
# Test: qHTS for inhibitors of ROR gamma transcriptional activity; note: nearly all actives have a fitted effect of over 60% in size
# Settings: Drosophila S2 Gal4-RORgamma UAS-luciferase reporter, 20 h; series mostly up to 53.6 µM; activity change, negative = inhibition: at the top concentration
# How it was run: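 Luciferase reporter read in Schneider cells carrying Gal4-RORγ (mouse) and UAS-Photinus luciferase; cells given compound 1 h before 700 uM copper sulfate induction, then incubated 20 h at ambient temperature.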
# % is set by controls: 0 for no effect and ±100 for the full control effect; potency is the fitted concentration of half-maximal effect.
# Nuclear receptor ROR-gamma (Mus musculus), sequence (P51450 whole entry, looked up): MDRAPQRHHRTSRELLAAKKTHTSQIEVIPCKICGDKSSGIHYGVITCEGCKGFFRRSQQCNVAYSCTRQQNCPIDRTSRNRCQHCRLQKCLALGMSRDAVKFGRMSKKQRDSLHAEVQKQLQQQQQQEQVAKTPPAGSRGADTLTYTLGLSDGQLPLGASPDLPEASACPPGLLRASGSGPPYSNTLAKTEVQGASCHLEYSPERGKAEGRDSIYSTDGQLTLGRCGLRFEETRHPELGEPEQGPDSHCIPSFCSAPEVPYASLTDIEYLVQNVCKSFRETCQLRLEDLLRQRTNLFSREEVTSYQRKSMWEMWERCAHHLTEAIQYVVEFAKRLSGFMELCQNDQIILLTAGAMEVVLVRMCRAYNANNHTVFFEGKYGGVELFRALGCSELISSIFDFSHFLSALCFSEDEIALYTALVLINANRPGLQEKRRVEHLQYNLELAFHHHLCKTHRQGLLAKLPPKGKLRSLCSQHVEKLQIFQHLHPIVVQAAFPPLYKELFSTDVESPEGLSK
Structure (SMILES),"activity change, negative = inhibition",Potency
CS(=O)(=O)c1ccc2nc(NC(=O)c3ccc(N4CCCC4=O)cc3)sc2c1,33.9%,–
Cc1csc(-c2coc3cc(O[C@@H]4O[C@H](CO)[C@@H](O)[C@@H](O)[C@H]4O)ccc3c2=O)n1,–,3.16 µM (active)
CCOC(=O)c1c(NC(=O)C(C)Sc2c[nH]c3ccccc23)sc2c1CCC2 (stereo not drawn),22.1%,–
COc1cc(C(=O)NCC2(c3ccccc3)CCCC2)ccc1OC(C)C,-1.02%,–
CCc1c(C)c2ccc(OC3CCCCC3=O)cc2oc1=O (stereo not drawn),9.01%,–
O=C(NCc1ccccn1)C1CCN(S(=O)(=O)c2ccc(Br)cc2)CC1,-18.1%,–
COc1ccc(-c2nonc2NC(=O)c2oc3ccc(F)cc3c2C)cc1OC,0%,–
C/C(=N\NC(=O)Cc1ccc(F)cc1)c1ccc(F)cc1,41.3%,–
C=CCN1CCN(C(=O)CCCc2ccccc2)CC1,–,5.62 µM (active)
COC(=O)C1=CN(Cc2ccc(OC)cc2)C=C(C(=O)OC)C1c1ccc(O)c(OC)c1,2%,–
Cn1c(CSCC(=O)Nc2ccccc2)nnc1SCc1ccccc1,5.44%,–
O=c1ccc2cc(S(=O)(=O)NCCCc3ccccc3)ccc2[nH]1,-6.85%,–
Cc1ccc(-c2csc(N3CCN(c4cc5c(cc4Cl)nc(-c4ccncc4)n5CCOCCO)CC3)n2)cc1,-30.6%,–
COc1ccc2oc(=O)cc(-c3cc4ccccc4o3)c2c1,-21.6%,–
O=[N+]([O-])c1cccc(/C([O-])=C(/C(=S)Nc2ccccc2F)[n+]2ccccc2)c1,–,12.6 µM (active)
COc1cc(/C=N/n2c(C)n[nH]c2=S)ccc1OCc1ccccc1,–,6.31 µM (active)
Cc1cccc(NC(=S)NCc2ccc3[nH]c4c(c3c2)CCCC4)c1,–,1.58 µM (active)
CCOc1ccc(C(=O)Nc2cccc(SC)c2)cc1,17.7%,–
COc1cc(C(C(=O)NC2CCCC2)N(C(=O)c2ccco2)c2ccccc2C(C)=O)cc(OC)c1OC (stereo not drawn),-0.826%,–
CC1CN(C(=S)Nc2ccc(Br)cc2Cl)CC(C)O1 (stereo not drawn),–,12.6 µM (active)
COc1cccc(NC(=O)CN(C)C(=O)Cc2ccc(Cl)cc2Cl)c1,3.05%,–
N[C@@H](Cc1ccccc1)C(=O)N1CCC(C(=O)NCC(=O)Nc2ccc(F)cc2)CC1,-3.33%,–
CCC(=O)Nc1nc2ccccc2n1Cc1ccccc1C,–,2 µM (active)

Structure (SMILES),"activity change, negative = inhibition",Potency
O=C(Nc1nn(Cc2ccccc2F)cc1Br)c1cccs1,40.4%,–
COC(=O)c1ccc2ccccc2c1OC1OC(CO)C(O)C(O)C1NC(C)=O (stereo not drawn),-4.64%,–
CCCCNC(=O)c1c[nH]c2ccc(S(=O)(=O)Nc3ccc(OCC)cc3)cc2c1=O,–,7.94 µM (active)
Cc1cccc(-c2cc(=O)c3cc(C)ccc3o2)c1,-18.1%,–
O=C(NCC1COc2ccccc2O1)C1(c2ccccc2)CCCC1 (stereo not drawn),27.7%,–
COc1ccc(C(=O)NC(=S)NNC(=O)CCc2ccccc2)cc1,–,4.47 µM (active)
CCOc1ccc(S(=O)(=O)Nc2ccc(S(=O)(=O)Nc3cc(OC)ccc3OC)cc2)cc1,30.5%,–
CCc1ccc(CN(C)Cc2nc(Cc3ccccc3)no2)nc1,–,11.2 µM (active)
Cc1cc(C)c2nc(SCC(=O)N(C)C3CCS(=O)(=O)C3)cc(C)c2c1 (stereo not drawn),-1.99%,–
O=C(NCCCN1CCCCC1)C1CC(=O)N(CCc2ccccc2)C1 (stereo not drawn),-16.4%,–
CN1c2ccccc2-c2nc3ccccc3n2C1c1ccco1 (stereo not drawn),–,14.1 µM (active)
Cc1cc(N/N=C/c2ccccc2F)c2ccccc2n1,-16.8%,–
O=C(c1c(F)cccc1Cl)N1CCN(S(=O)(=O)c2ccc3c(c2)OCCCO3)CC1,5.29%,–
CC(C)n1c(O)c(N=Nc2ccccn2)c2ccccc21,–,8.91 µM (active)
COCCNC(=S)N(CCc1c(C)[nH]c2ccc(C)cc12)Cc1cccnc1,5.98%,–
CNC(=S)N/N=C/c1cn(Cc2ccc(C)cc2)c2ccccc12,31.1%,–
Cc1ccsc1/C=N/Nc1ccc(Cl)nn1,-20.8%,–
COCCOC1CCN(C(=O)c2ccc(OC)c(OC3CCN(C(C)C)CC3)c2)CC1,-3.76%,–
Cc1ccc(NC(=O)c2c(NC(=O)CCC(=O)O)sc3c2CCCCC3)cc1,-28.7%,–
COc1cccc(/C=C2/SC(=S)N(CC(=O)NC3C=CS(=O)(=O)C3)C2=O)c1 (stereo not drawn),-21.1%,–
Cc1ccc(CN2CCC(n3nccc3NC(=O)CCCc3ccccc3)CC2)o1,-40.9%,–
O=C(NCc1cccnc1)C12CC3CC(CC(C3)C1)C2,0.141%,–
COc1cccc(CNC(=O)C2CCCN(c3ncnc4c3nc3n4CCCCC3)C2)c1 (stereo not drawn),-14.6%,–

Structure (SMILES),"activity change, negative = inhibition",Potency
O=C(O)c1ccccc1CSc1nc2ccccc2s1,-0.569%,–
O=C(NCCN1CCOCC1)c1ccc2c(c1)ncn2C1CCCC1,6.51%,–
Cc1nnc(NC(=O)CCCOc2ccccc2)s1,12.3%,–
COc1ccc(-c2oc3ncnc(NCCCO)c3c2-c2ccc(OC)cc2)cc1,22.4%,–
Cc1ccc(C(=O)N2CC(=O)Nc3ccc(F)cc3C2c2ccc(F)cc2)cc1 (stereo not drawn),40.3%,–
CC(NC(=O)Cn1cc(C(F)(F)F)cc(Cl)c1=O)c1ccccc1 (stereo not drawn),-10.7%,–
COc1ccccc1C(=O)NNC(=O)c1ccc(NC(=O)c2ccccc2)cc1,-12.5%,–
O=C(CC1CCCCC1)NCc1ccccc1,-26.9%,–
CCOc1ccc(CCNC(=O)Nc2ccccc2)cc1OCC,7.93%,–
Cc1ccc(Cl)c(OCC(=O)N2CCc3ccccc3C2)c1,3.92% [at 1.91 µM],–
Cc1[nH]c2ccccc2c1CCN(Cc1cccs1)C(=S)NC(C)(C)C,3.01%,–
C/C(CC(=O)Nc1ccc(N(C)C)cc1)=N\NC(=O)c1ccccc1F,-23%,–
Cc1ccc(NC(=O)[C@H](Cc2ccccc2)NC(=O)C2CCNCC2)cc1,-23.8%,–
O=C(NC1CCCCC1)c1ccc2c(=O)n(CC3CCCO3)c(=O)[nH]c2c1 (stereo not drawn),-16.1%,–
CCn1nc(C)c(CNC(=O)C2CCC(=O)N(Cc3cccc(F)c3)C2)c1C (stereo not drawn),2.01%,–
COc1cc(NC(=S)N2CCCC(C)C2)cc(OC)c1OC (stereo not drawn),-41%,–
CC(C)CC(=O)NC(=S)Nc1cc(C(=O)O)ccc1Cl,7.72%,–
CNC(=O)C1CCN(S(=O)(=O)c2c(C)noc2/C=C/c2cccc(C)c2)CC1,-5.56%,–
O=S(=O)(NC1CC2CCC1C2)c1ccc(Cl)cc1 (stereo not drawn),44% [at 1.91 µM],–
COc1ccc(C(=O)Nc2ccc(N3CCC(C)CC3)cc2)cc1Br,4.83%,–
CCCCn1c(CCCNC(=O)CC)nc2ccccc21,-14.6%,–
FC(F)(F)c1nc2ccccc2nc1N/N=C/c1ccc(Cl)cc1,–,5.62 µM (active)

# Source: PubChem BioAssay AID2551 (National Center for Advancing Translational Sciences (NCATS), 2010)
